# Tested on: T1, YANK3
# T1 construct: gene STK32C
# Conditions: concentration: 1 μM,replicates: in singlicate; n = 1
# 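Note: KINOMEscan kinase panel screen.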
row,SMILES,%Inh
1,CC(C(=O)NC1CCN(c2ccnc(Nc3ccc(F)cc3)n2)C1)c1ccc(Cl)cc1 (centres unmarked) [GSK1379713],0%
2,CNC(=O)c1ccccc1Nc1nc(Nc2cccc(CS(C)(=O)=O)c2)ncc1C.O=CO [GSK1520489],0%
3,COc1ccc(Nc2nccc(N3CCC(NC(=O)c4cccc(C#N)c4)C3)n2)cc1 (centres unmarked) [GSK1379730],0%
4,CN1CCN(CCNc2nc3cc(Oc4ccc(NC(=O)Nc5cc(C(F)(F)F)ccc5F)cc4)ccc3[nH]2)CC1.Cl.Cl [GW768504],4%
5,COc1cc(Nc2nccc(N3CCC(NC(=O)c4cccc(C#N)c4)C3)n2)cc(OC)c1OC (centres unmarked) [GSK1379751],0%
6,CSc1nccc(-c2c(-c3ccc(F)cc3)ncn2CCCN2CCOCC2)n1.Cl [SB-217146],0%
7,O=C(NCC1CC1)c1ccc(-c2cc(C(=O)NC3CC3)ccc2F)cc1 [GW810445],0%
8,Cl.Cl.NC[C@H](CC1CCCCC1)NC(=O)c1ccc(-c2ccnc3[nH]ccc23)s1 [GSK1581428],35%
9,Cc1cccc(-c2nc(Nc3ccncc3)c3sccc3n2)n1 [GW869641],0%
10,CCNCC(Cc1ccccc1)NC(=O)c1cc(Br)c(-c2ccnc3[nH]ccc23)s1.Cl.Cl (centres unmarked) [GSK1383280],11%
11,CC(C)S(=O)(=O)N1CCN(Cc2ccc3c(c2)nc(NC(=O)c2ccsc2)n3C[C@H](O)c2ccccc2)CC1 [GW635815],5%
12,CN(c1cccc(CNc2nc(Nc3ccc4c(c3)CC(=O)N4)ncc2C(F)(F)F)c1)S(C)(=O)=O,0%
13,COc1cc2nccc(Nc3ccc(Oc4ccccc4)cc3)c2cc1OC.Cl [GI261656],0%
14,c1ccc(Oc2ccc(Nc3ccnc4ccc(-c5ccccn5)cc34)cc2)cc1 [GW407034],30%
15,Cn1ccc2ncnc(Oc3ccc(NC(=O)Nc4cc(C(C)(C)C)on4)c(Cl)c3)c21,0%
16,CS(=O)(=O)Nc1ccc(-c2ccnc3[nH]ccc23)cc1 [GSK993273],20%
17,FC(F)(F)c1cc(Br)cc(Nc2nccc(-c3cnn4ncccc34)n2)c1 [GW810578],25%
18,Cn1ccc2ncnc(Oc3ccc(NC(=O)Nc4cccc(C(F)(F)F)c4)c(F)c3)c21,1%
19,CN(c1ccccc1CNc1nc(Nc2ccc3c(c2)CC(=O)N3)ncc1C(F)(F)F)S(C)(=O)=O,0%

row,SMILES,%Inh
1,O=C1NCCc2[nH]c(-c3ccncc3)cc21,6%
2,COc1cccc(CNC(=O)NC2CCN(c3ccnc(Nc4cc(OC)c(OC)c(OC)c4)n3)C2)c1 (centres unmarked) [GSK1379765],7%
3,CC(C)c1nc(-c2cccc(NS(=O)(=O)c3ccccc3)c2)c(-c2ccnc(Nc3ccc4c(c3)CN(C)CC4)n2)s1 [GSK1649598],11%
4,C[C@@H](Oc1cc(-n2cnc3ccc(-c4ccncc4)cc32)sc1C(N)=O)c1ccccc1Cl [GSK483724],28%
5,Cc1ccc(C(=O)Nc2ccc(Oc3ccc4nc(NC(=O)C5CC5)cn4c3)c(F)c2)c(=O)n1-c1ccccc1,0%
6,CN1CCN(CCCNc2nccc(-c3c(-c4ccc(F)cc4)nn4cc(C(N)=O)ccc34)n2)CC1 [GW622475],16%
7,CS(=O)c1ccc(-c2coc3ccc(-c4n[nH]c(=O)o4)cc23)cc1 (centres unmarked),0%
8,O=c1[nH]cc(-c2ccc(O)cc2)c2sc(-c3ccncc3)cc12 [GSK1033723],14%
9,Cn1ccc2ncnc(Oc3ccc(NC(=O)Nc4cccc(C(F)(F)F)c4)c(Cl)c3)c21,13%
10,Cc1ccc(Nc2ccnc(Nc3ccc4c(c3)CS(=O)(=O)C4)n2)cc1O.Cl [GW579362],0%
11,Cc1ccn2nc(-c3ccc(F)cc3)c(-c3ccncc3)c2c1.Cl [GW457859],0%
12,C[C@@H](Oc1cc(-n2cnc3cc(-c4ccncc4)ccc32)sc1C(N)=O)c1ccccc1Cl [GSK479719],26%
13,Cc1ccc2c(-c3ccnc(Nc4ccc(C(F)(F)F)cc4)n3)cnn2n1 [GW819776],0%
14,COc1cccc(C2=C(Nc3cccc(Cl)c3)C(=O)NC2=O)c1 [SB-341556],11%
15,Cn1ccc2ncnc(Oc3ccc(NC(=O)Nc4cncc(C(F)(F)F)c4)c(Cl)c3)c21,25%
16,O=C(Nc1ccccc1)c1cccc(Oc2ccc3nccn3n2)c1,0%
17,O=C(Nc1cccc(C(F)(F)F)c1)c1cccc(Oc2ccc3nccn3n2)c1,30%
18,Cn1cc(-c2cccc3c(N)c(C(N)=O)nnc23)cn1,0%

# Tested on: T2, YES
# T2 construct: gene YES1
# Conditions: concentration: 1 μM,replicates: in singlicate; n = 1
row,SMILES,%Inh
1,CC(C(=O)NC1CCN(c2ccnc(Nc3ccc(F)cc3)n2)C1)c1ccc(Cl)cc1 (centres unmarked) [GSK1379713],0%
2,CNC(=O)c1ccccc1Nc1nc(Nc2cccc(CS(C)(=O)=O)c2)ncc1C.O=CO [GSK1520489],99.8%
3,COc1ccc(Nc2nccc(N3CCC(NC(=O)c4cccc(C#N)c4)C3)n2)cc1 (centres unmarked) [GSK1379730],15%
4,CN1CCN(CCNc2nc3cc(Oc4ccc(NC(=O)Nc5cc(C(F)(F)F)ccc5F)cc4)ccc3[nH]2)CC1.Cl.Cl [GW768504],0%
5,COc1cc(Nc2nccc(N3CCC(NC(=O)c4cccc(C#N)c4)C3)n2)cc(OC)c1OC (centres unmarked) [GSK1379751],20%
6,CSc1nccc(-c2c(-c3ccc(F)cc3)ncn2CCCN2CCOCC2)n1.Cl [SB-217146],0%
7,O=C(NCC1CC1)c1ccc(-c2cc(C(=O)NC3CC3)ccc2F)cc1 [GW810445],0%
8,Cl.Cl.NC[C@H](CC1CCCCC1)NC(=O)c1ccc(-c2ccnc3[nH]ccc23)s1 [GSK1581428],5%
9,Cc1cccc(-c2nc(Nc3ccncc3)c3sccc3n2)n1 [GW869641],0%
10,CCNCC(Cc1ccccc1)NC(=O)c1cc(Br)c(-c2ccnc3[nH]ccc23)s1.Cl.Cl (centres unmarked) [GSK1383280],19%
11,CC(C)S(=O)(=O)N1CCN(Cc2ccc3c(c2)nc(NC(=O)c2ccsc2)n3C[C@H](O)c2ccccc2)CC1 [GW635815],86%
12,CN(c1cccc(CNc2nc(Nc3ccc4c(c3)CC(=O)N4)ncc2C(F)(F)F)c1)S(C)(=O)=O,3%
13,COc1cc2nccc(Nc3ccc(Oc4ccccc4)cc3)c2cc1OC.Cl [GI261656],79%
14,c1ccc(Oc2ccc(Nc3ccnc4ccc(-c5ccccn5)cc34)cc2)cc1 [GW407034],55%
15,Cn1ccc2ncnc(Oc3ccc(NC(=O)Nc4cc(C(C)(C)C)on4)c(Cl)c3)c21,3%
16,CS(=O)(=O)Nc1ccc(-c2ccnc3[nH]ccc23)cc1 [GSK993273],8%
17,FC(F)(F)c1cc(Br)cc(Nc2nccc(-c3cnn4ncccc34)n2)c1 [GW810578],0%
18,Cn1ccc2ncnc(Oc3ccc(NC(=O)Nc4cccc(C(F)(F)F)c4)c(F)c3)c21,0%
19,CN(c1ccccc1CNc1nc(Nc2ccc3c(c2)CC(=O)N3)ncc1C(F)(F)F)S(C)(=O)=O,29%

row,SMILES,%Inh
1,O=C1NCCc2[nH]c(-c3ccncc3)cc21,0%
2,COc1cccc(CNC(=O)NC2CCN(c3ccnc(Nc4cc(OC)c(OC)c(OC)c4)n3)C2)c1 (centres unmarked) [GSK1379765],7%
3,CC(C)c1nc(-c2cccc(NS(=O)(=O)c3ccccc3)c2)c(-c2ccnc(Nc3ccc4c(c3)CN(C)CC4)n2)s1 [GSK1649598],99.7%
4,C[C@@H](Oc1cc(-n2cnc3ccc(-c4ccncc4)cc32)sc1C(N)=O)c1ccccc1Cl [GSK483724],16%
5,Cc1ccc(C(=O)Nc2ccc(Oc3ccc4nc(NC(=O)C5CC5)cn4c3)c(F)c2)c(=O)n1-c1ccccc1,71%
6,CN1CCN(CCCNc2nccc(-c3c(-c4ccc(F)cc4)nn4cc(C(N)=O)ccc34)n2)CC1 [GW622475],24%
7,CS(=O)c1ccc(-c2coc3ccc(-c4n[nH]c(=O)o4)cc23)cc1 (centres unmarked),0%
8,O=c1[nH]cc(-c2ccc(O)cc2)c2sc(-c3ccncc3)cc12 [GSK1033723],5%
9,Cn1ccc2ncnc(Oc3ccc(NC(=O)Nc4cccc(C(F)(F)F)c4)c(Cl)c3)c21,0%
10,Cc1ccc(Nc2ccnc(Nc3ccc4c(c3)CS(=O)(=O)C4)n2)cc1O.Cl [GW579362],81%
11,Cc1ccn2nc(-c3ccc(F)cc3)c(-c3ccncc3)c2c1.Cl [GW457859],5%
12,C[C@@H](Oc1cc(-n2cnc3cc(-c4ccncc4)ccc32)sc1C(N)=O)c1ccccc1Cl [GSK479719],44%
13,Cc1ccc2c(-c3ccnc(Nc4ccc(C(F)(F)F)cc4)n3)cnn2n1 [GW819776],0%
14,COc1cccc(C2=C(Nc3cccc(Cl)c3)C(=O)NC2=O)c1 [SB-341556],17%
15,Cn1ccc2ncnc(Oc3ccc(NC(=O)Nc4cncc(C(F)(F)F)c4)c(Cl)c3)c21,0%
16,O=C(Nc1ccccc1)c1cccc(Oc2ccc3nccn3n2)c1,0%
17,O=C(Nc1cccc(C(F)(F)F)c1)c1cccc(Oc2ccc3nccn3n2)c1,0%
18,Cn1cc(-c2cccc3c(N)c(C(N)=O)nnc23)cn1,0%
